# Test results: PubChem BioAssay (EPA / NIEHS)
# Records with an inconclusive call do not appear. The source made the active and inactive calls. The calls were made as follows, unless noted: active = hit-call score of the fitted dose curve at least 0.9, where 1 is the maximum; inactive = score below 0.9.
# Key:
# [1] = ATG_CRE_CIS: Attagene CIS-FACTORIAL HepG2 Assay for human cAMP Responsive Element (CRE) binding protein 3 (AID 2282926); conditions: HepG2 CRE cis-reporter, Attagene multiplexed mRNA; actives raise or lower the signal
# In short: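 Assay format: transient reporter transfection of HepG2, 24 h treatment, total RNA isolation with DNase I step. Reporter abundance read by fluorescence after PCR and capillary separation; DMSO-normalised gain or loss fitting.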
# [2] = ATG_DR4_LXR_CIS: Attagene CIS-FACTORIAL HepG2 Assay for human Liver X Receptor (LXR), DR4 submotif (AID 2282929); conditions: HepG2 Attagene DR4 cis-reporter, mRNA transcription; actives raise or lower the signal
# In short: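 The endpoint is DR4-element-driven reporter transcripts after 24 h chemical exposure of transfected HepG2 cells. These were measured via RT-PCR and capillary electrophoresis, and gain or loss of signal was fitted relative to DMSO controls.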
# [3] = ATG_GRE_CIS: Attagene CIS-FACTORIAL HepG2 Assay for human Glucocorticoid Response Elements (GRE) (AID 2282947); conditions: HepG2 GRE cis-reporter, Attagene multiplex mRNA; actives raise or lower the signal
# In short: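 Cells (HepG2) bearing transfected cis-promoter reporter transcription units were treated with chemical for 24 hours. Reporter mRNA was measured via RT-PCR with capillary electrophoresis, and activity was fitted in both directions relative to DMSO.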
# [4] = target: Hypoxia-inducible factor 1-alpha (Homo sapiens) (UniProt Q16665); test: ATG_HIF1a_CIS: Attagene CIS-FACTORIAL HepG2 Assay for human Hypoxia Inducible Factor 1 (HIF1A) (AID 2282951); conditions: HepG2 Attagene cis-factorial HIF1a reporter transcription; actives raise or lower the signal
# In short: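 Activity is fitted in both directions relative to DMSO. Reporter transcripts are read by RT-PCR, fluorescent primer extension and capillary electrophoresis after 24 h chemical treatment. The cells are HepG2 carrying transiently transfected cis-element-driven reporter units responding to endogenous factors.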
# [5] = target: Hepatocyte nuclear factor 6 (Homo sapiens) (UniProt Q9UBC0); test: ATG_HNF6_CIS: Attagene CIS-FACTORIAL HepG2 Assay for human Hepatocyte Nuclear Factor 6 (HNF6) (AID 2282952); conditions: HepG2 Attagene cis-factorial HNF6 reporter transcription; actives raise or lower the signal
# In short: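 Using cis-element reporters in HepG2 liver cells, the assay tracks endogenous factor-driven transcription 24 h post-dosing. Signal comes from 6-FAM-labelled, HpaI-digested RT-PCR fragments, with gain or loss scored against DMSO.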
# [6] = target: Heat shock factor protein 1 (Homo sapiens) (UniProt Q00613); test: ATG_HSE_CIS: Attagene CIS-FACTORIAL HepG2 Assay for human Heat Shock Transcription Factor 1 (HSE) (AID 2282953); conditions: HepG2 HSE cis-reporter, Attagene RNA transcription; actives raise or lower the signal
# In short: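 Endogenous transcription factor activity in transiently transfected HepG2, read as reporter mRNA by RT-PCR with fluorescent capillary electrophoresis after 24 h. Gain or loss of signal fitted versus DMSO baseline.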
# [7] = ATG_TCF_b_cat_CIS: Attagene CIS-FACTORIAL HepG2 Assay for human T-Cell-Factor with beta-catenin (TCF/b-cat) (AID 2282965); conditions: HepG2 TCF/beta-catenin cis-reporter transcription, actives raise or lower the signal
# In short: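 HepG2 cells transiently transfected with multiple cis-promoter-regulated reporter transcription units, so endogenous transcription factor activity is measured. Reporter mRNA read 24 hours after dosing by RT-PCR, fluorescent labelling and capillary electrophoresis; bidirectional fitting against DMSO.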
# [8] = ATG_TGFb_CIS: Attagene CIS-FACTORIAL HepG2 Assay for human Transforming Growth Factor (TGF) (AID 2282967); conditions: HepG2 Attagene CIS TGFb reporter, mRNA transcription; actives raise or lower the signal
# In short: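 Endogenous TGFB1-linked transcription factor activity read as reporter mRNA via RT-PCR and capillary electrophoresis, 24 h after dosing transiently transfected HepG2 cells. Gain or loss of signal fitted relative to DMSO.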
# [9] = target: Transcriptional activator Myb (Homo sapiens) (UniProt P10242); test: ATG_Myb_CIS: Attagene CIS-FACTORIAL HepG2 Assay for human Myeloblastosis (Myb) Proto-Oncogene Transcription Factor (AID 2282986); conditions: HepG2 Attagene CIS-FACTORIAL Myb reporter transcription; actives raise or lower the signal
# In short: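 Reporter mRNA is quantified by RT-PCR and capillary electrophoresis 24 h after dosing HepG2 cells transfected with cis-regulated reporter units, which track endogenous transcription factor activity. Gain and loss of signal are fitted versus DMSO baseline.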
# [10] = target: Nuclear respiratory factor 1 (Homo sapiens) (UniProt Q16656); test: ATG_NRF1_CIS: Attagene CIS-FACTORIAL HepG2 Assay for human Nuclear Respiratory Factor 1 (NRF1) Orphan Gene (AID 2282987); conditions: HepG2 NRF1 cis-element reporter, Attagene multiplex; actives raise or lower the signal
# In short: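 Endogenous NRF1-driven reporter transcription in transfected HepG2 cells after 24 h treatment. Readout: RT-PCR products, 6-FAM labelled and resolved by capillary electrophoresis; changes fitted both directions relative to DMSO.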
# [11] = ATG_NFI_CIS: Attagene CIS-FACTORIAL HepG2 Assay for human Nuclear Factor I (NFI) (AID 2282989); conditions: HepG2 cis-regulatory reporter, NFI response element transcription; actives raise or lower the signal
# In short: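 Reporter transcripts were measured by RT-PCR with fluorescent primer extension and capillary electrophoresis 24 h post-treatment. HepG2 cells carried transiently transfected cis-regulated reporter constructs reporting endogenous factor activity; gain or loss fitted against DMSO baseline.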
# [12] = target: Myc proto-oncogene protein (Homo sapiens) (UniProt P01106); test: ATG_Myc_CIS: Attagene CIS-FACTORIAL HepG2 Assay for human Myelocytomatosis (Myc) Proto-Oncogene Transcription Factor (AID 2282990); conditions: HepG2, Attagene cis-reporter transcription factor activity; actives raise or lower the signal
# In short: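 HepG2 cells transiently transfected with multiple cis-promoter-driven reporter transcription units, so endogenous TF activity is read. After 24 h compound exposure, reporter mRNA was quantified by RT-PCR, 6-FAM labelling, HpaI digestion and capillary electrophoresis; bidirectional fit versus DMSO.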
# [13] = ATG_NRF2_ARE_CIS: Attagene CIS-FACTORIAL HepG2 Assay for human Nuclear Factor Erythroid 2 Related Factor 2 (NFR2) response to Antioxidant Response Elements (ARE) (AID 2282992); conditions: HepG2 Attagene ARE/NRF2 reporter, transcription factor activity; actives raise or lower the signal
# In short: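 Endogenous transcription factor activity in human liver HepG2 cells is tracked via a cis-element-driven reporter within a multiplexed set. mRNA induction is read by RT-PCR and capillary electrophoresis after 24 h, with DMSO as baseline.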
# [14] = ATG_Oct_MLP_CIS: Attagene CIS-FACTORIAL HepG2 Assay for human Octamer-Binding Transcription Factor (Oct) (AID 2282993); conditions: HepG2 Attagene cis-factorial Oct reporter, mRNA; actives raise or lower the signal
# In short: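 Readout is reporter transcript level from RT-PCR with fluorescent primer extension and capillary electrophoresis, fitted in both directions against DMSO. Transfected HepG2 reporter units report endogenous factor activity after 24 h dosing.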
# [15] = target: Cellular tumor antigen p53 (Homo sapiens) (UniProt P04637); test: ATG_p53_CIS: Attagene CIS-FACTORIAL HepG2 Assay for human p53 Transcription Factor (AID 2282994); conditions: HepG2 p53 cis-element reporter, Attagene mRNA; actives raise or lower the signal
# In short: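 Steps: transfect HepG2 with multiplexed cis reporter constructs; dose chemicals 24 h; extract RNA, reverse-transcribe, PCR-amplify reporter sequences; FAM-label, HpaI-digest, resolve fragments by CE. Activity fitted both directions relative to DMSO.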
# [16] = target: Nuclear receptor subfamily 1 group I member 2 (Homo sapiens) (UniProt O75469); test: ATG_PXR_TRANS: Attagene TRANS-FACTORIAL HepG2 Assay for human Pregnane X Receptor (PXR) (AID 2283008; active = hit-call score of the fitted dose curve at least 0.9, where 1 is the maximum)
# In short: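 HepG2 transfected (FuGene 6) with GAL4-UAS reporter units + PXR-Gal4 chimera; dosed 24 h. Total RNA → oligo(dT) RT → PCR → 6-FAM primer extension → HpaI cut → CE. Gain-of-signal vs DMSO.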
# [17] = ATG_XTT_Cytotoxicity: Cytotoxicity Assessment in the Attagene TRANS-FACTORIAL HepG2 Assay (AID 2283584; active = hit-call score of the fitted dose curve at least 0.9, where 1 is the maximum)
# In short: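 Cells: human HepG2, transiently transfected with MRTU reporter constructs. Exposure 24 h. Readout: XTT, cell number. Baseline/neg ctrl DMSO; loss-of-signal scored.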
# [18] = target: Transcription factor E2F1 (Homo sapiens) (UniProt Q01094); test: ATG_E2F_CIS: Attagene CIS-FACTORIAL HepG2 Assay for human E2F Transcription Factor 1 (AID 2282935); conditions: HepG2 Attagene cis-reporter, E2F reporter RNA transcripts; actives raise or lower the signal
# In short: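 First, HepG2 cells were transfected with reporter transcription units. Next, they were dosed for 24 h. Then RNA was isolated, converted to cDNA, PCR-amplified, FAM-labeled, HpaI-digested and analyzed by capillary electrophoresis.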
# [19] = ATG_GLI_CIS: Attagene CIS-FACTORIAL HepG2 Assay for human Zinc Finger Protein GLI1 (AID 2282945); conditions: HepG2, Attagene cis-factorial reporter mRNA, GLI element; actives raise or lower the signal
# In short: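 HepG2 cells transiently transfected with cis-promoter multiplexed reporter units report endogenous transcription factor activity. After 24 h chemical exposure, reporter mRNA was quantified by RT-PCR, 6-FAM labelling, HpaI digestion and capillary electrophoresis, with bidirectional fitting against DMSO.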
# [20] = ATG_TA_CIS: Attagene CIS-FACTORIAL HepG2 Assay for human TA Basal Promoter (AID 2282964); conditions: HepG2 Attagene CIS-factorial TA basal promoter reporter; actives raise or lower the signal
# In short: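 Background-control readout: TA basal promoter reporter mRNA, fitted in both directions relative to DMSO. Measured by RT-PCR and capillary electrophoresis 24 hours after treating HepG2 human liver cells transiently carrying multiplexed cis-regulated reporter constructs.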
# Sequence of Nuclear respiratory factor 1 (Homo sapiens) (Q16656 whole entry, looked up): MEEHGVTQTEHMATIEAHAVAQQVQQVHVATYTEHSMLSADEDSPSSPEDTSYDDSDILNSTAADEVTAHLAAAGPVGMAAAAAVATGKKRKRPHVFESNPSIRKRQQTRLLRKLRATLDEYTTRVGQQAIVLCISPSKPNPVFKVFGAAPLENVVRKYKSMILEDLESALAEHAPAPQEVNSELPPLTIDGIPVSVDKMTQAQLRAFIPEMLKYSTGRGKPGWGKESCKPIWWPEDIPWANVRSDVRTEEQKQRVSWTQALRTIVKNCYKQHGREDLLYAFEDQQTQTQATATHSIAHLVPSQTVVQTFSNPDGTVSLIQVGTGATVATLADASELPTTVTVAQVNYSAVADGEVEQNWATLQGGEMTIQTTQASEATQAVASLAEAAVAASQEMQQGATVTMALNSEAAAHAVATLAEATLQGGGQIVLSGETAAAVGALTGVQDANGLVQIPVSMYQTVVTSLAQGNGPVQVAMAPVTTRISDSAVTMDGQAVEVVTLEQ
# Sequence of Hepatocyte nuclear factor 6 (Homo sapiens) (Q9UBC0 whole entry, looked up, the tested form may be a part): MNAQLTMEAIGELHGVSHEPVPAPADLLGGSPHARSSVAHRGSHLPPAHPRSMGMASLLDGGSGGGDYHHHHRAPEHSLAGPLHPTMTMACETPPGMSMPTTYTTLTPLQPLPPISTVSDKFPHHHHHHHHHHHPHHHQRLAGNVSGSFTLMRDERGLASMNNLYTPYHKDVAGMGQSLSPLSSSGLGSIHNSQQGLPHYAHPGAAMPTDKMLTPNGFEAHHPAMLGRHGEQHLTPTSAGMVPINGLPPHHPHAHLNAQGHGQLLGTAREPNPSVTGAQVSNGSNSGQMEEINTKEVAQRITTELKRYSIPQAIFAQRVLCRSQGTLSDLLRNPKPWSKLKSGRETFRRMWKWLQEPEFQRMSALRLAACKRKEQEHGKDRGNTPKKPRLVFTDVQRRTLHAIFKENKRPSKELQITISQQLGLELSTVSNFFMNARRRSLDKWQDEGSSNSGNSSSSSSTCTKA
# Sequence of Nuclear receptor subfamily 1 group I member 2 (Homo sapiens) (O75469 whole entry, looked up, the tested form may be a part): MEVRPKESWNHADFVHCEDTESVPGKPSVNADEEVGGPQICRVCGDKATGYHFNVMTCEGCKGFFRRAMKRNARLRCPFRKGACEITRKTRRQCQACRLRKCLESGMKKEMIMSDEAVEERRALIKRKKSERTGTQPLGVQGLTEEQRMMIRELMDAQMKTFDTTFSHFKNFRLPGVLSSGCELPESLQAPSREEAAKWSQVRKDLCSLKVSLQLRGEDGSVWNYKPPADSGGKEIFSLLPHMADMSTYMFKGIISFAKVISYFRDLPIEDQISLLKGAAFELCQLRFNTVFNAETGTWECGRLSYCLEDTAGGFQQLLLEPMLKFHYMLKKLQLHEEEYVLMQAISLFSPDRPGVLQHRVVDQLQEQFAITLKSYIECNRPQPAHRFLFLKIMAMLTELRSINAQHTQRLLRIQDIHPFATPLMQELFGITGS
# Sequence of Transcriptional activator Myb (Homo sapiens) (P10242 whole entry, looked up): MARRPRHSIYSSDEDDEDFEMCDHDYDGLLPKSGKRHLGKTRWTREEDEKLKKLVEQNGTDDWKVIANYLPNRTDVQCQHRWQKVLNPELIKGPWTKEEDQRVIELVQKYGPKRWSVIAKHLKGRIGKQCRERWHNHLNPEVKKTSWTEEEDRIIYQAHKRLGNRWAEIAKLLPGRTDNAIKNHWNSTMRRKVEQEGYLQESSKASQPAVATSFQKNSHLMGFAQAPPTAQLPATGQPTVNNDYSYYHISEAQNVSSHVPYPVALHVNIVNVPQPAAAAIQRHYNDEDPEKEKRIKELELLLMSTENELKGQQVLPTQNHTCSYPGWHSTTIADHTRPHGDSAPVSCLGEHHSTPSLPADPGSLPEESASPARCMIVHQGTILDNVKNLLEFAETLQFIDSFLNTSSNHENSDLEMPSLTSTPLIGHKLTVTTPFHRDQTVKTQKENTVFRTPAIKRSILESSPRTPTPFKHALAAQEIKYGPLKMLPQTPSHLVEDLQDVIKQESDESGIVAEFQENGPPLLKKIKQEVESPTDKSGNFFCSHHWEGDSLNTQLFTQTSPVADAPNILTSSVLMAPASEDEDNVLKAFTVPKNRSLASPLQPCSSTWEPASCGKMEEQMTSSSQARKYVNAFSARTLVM
# Sequence of Heat shock factor protein 1 (Homo sapiens) (Q00613 whole entry, looked up): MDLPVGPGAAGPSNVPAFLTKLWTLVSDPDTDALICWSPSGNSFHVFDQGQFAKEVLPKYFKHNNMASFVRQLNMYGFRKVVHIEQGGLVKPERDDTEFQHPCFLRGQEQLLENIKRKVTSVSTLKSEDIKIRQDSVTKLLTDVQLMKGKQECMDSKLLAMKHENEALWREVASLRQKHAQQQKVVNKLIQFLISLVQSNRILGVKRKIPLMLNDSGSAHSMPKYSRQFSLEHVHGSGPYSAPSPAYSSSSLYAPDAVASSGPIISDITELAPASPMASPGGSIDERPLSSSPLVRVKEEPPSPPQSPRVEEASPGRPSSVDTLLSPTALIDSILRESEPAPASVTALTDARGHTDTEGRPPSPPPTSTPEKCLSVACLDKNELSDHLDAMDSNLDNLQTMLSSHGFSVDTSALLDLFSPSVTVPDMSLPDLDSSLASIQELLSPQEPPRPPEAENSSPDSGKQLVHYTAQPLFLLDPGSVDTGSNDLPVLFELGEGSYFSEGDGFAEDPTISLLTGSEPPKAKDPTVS
# Sequence of Hypoxia-inducible factor 1-alpha (Homo sapiens) (Q16665 whole entry, looked up): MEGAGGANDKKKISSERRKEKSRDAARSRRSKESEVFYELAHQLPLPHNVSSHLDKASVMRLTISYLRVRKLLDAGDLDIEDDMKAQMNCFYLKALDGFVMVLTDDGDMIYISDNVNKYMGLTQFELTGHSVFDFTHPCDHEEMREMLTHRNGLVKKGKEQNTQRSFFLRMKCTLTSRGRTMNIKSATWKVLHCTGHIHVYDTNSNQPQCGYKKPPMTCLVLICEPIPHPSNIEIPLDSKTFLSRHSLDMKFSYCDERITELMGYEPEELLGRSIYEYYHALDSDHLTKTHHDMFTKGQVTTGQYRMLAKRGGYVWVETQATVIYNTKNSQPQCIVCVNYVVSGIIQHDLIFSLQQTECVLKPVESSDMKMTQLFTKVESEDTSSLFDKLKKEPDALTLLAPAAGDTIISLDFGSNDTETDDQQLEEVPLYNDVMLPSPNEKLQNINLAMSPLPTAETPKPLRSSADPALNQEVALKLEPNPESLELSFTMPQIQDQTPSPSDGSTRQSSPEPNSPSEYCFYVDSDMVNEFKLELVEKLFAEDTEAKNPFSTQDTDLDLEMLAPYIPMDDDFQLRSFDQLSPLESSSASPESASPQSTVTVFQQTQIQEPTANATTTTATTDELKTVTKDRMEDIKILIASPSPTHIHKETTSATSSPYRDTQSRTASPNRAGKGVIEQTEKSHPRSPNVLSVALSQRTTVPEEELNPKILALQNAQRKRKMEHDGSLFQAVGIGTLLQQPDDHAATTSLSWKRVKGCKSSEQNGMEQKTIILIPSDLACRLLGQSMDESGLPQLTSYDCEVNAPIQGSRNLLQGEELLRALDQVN
# Sequence of Cellular tumor antigen p53 (Homo sapiens) (P04637 whole entry, looked up, the tested form may be a part): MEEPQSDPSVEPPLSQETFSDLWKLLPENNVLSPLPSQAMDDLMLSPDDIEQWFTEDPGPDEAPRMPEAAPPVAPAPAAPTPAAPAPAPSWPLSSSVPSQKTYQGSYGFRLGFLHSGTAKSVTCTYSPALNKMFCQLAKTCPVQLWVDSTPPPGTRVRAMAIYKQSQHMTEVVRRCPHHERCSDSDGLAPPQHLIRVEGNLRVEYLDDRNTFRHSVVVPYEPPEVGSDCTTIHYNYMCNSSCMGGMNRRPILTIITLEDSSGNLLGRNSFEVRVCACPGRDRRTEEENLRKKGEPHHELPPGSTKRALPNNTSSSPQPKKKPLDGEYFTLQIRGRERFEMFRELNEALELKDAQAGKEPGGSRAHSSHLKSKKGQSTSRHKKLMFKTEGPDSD
# Sequence of Myc proto-oncogene protein (Homo sapiens) (P01106 whole entry, looked up): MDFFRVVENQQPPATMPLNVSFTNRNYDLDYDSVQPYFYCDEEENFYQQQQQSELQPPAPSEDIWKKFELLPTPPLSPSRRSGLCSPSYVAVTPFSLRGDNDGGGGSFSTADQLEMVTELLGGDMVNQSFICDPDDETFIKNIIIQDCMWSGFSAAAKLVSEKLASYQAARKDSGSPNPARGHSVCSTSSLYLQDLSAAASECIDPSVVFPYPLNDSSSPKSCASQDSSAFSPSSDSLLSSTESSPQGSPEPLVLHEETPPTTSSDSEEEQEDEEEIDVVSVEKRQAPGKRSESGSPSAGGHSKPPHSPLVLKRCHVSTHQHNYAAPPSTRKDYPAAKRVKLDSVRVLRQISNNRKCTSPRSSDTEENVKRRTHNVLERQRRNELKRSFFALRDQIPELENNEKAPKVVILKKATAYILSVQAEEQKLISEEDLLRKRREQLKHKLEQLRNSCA
# Sequence of Transcription factor E2F1 (Homo sapiens) (Q01094 whole entry, looked up): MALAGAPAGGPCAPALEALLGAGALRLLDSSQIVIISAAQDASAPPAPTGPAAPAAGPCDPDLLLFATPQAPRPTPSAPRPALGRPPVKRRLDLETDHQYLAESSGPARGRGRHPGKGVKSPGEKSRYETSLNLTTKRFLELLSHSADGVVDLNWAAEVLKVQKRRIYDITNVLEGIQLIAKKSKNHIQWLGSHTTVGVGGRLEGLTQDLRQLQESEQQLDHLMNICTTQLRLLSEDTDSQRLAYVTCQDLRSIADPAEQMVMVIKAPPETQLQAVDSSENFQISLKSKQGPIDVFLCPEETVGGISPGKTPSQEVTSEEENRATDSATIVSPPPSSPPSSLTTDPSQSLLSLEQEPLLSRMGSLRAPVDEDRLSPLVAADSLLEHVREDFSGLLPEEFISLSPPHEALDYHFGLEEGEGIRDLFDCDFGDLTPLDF
compound,measurement,setting,value
N#CCN(CC#N)CCN(CC#N)CC#N,outcome,[1],inactive
same,outcome,[2],inactive
same,outcome,[3],inactive
same,outcome,[4],inactive
same,outcome,[5],inactive
same,outcome,[6],inactive
same,outcome,[7],inactive
same,outcome,[8],inactive
same,outcome,[9],inactive
same,outcome,[10],inactive
same,outcome,[11],inactive
same,outcome,[12],inactive
same,outcome,[13],inactive
same,outcome,[14],inactive
same,outcome,[15],inactive
same,outcome,[16],inactive
same,outcome,[17],inactive
O=C(OCc1ccccc1)c1ccccc1,outcome,[2],inactive
same,outcome,[18],inactive
same,outcome,[19],inactive
same,outcome,[3],inactive
same,AC50,[4],175 µM (active)
same,outcome,[5],inactive
same,outcome,[6],inactive
same,outcome,[20],inactive
same,outcome,[7],inactive
same,outcome,[9],inactive
same,outcome,[10],inactive
same,outcome,[11],inactive
same,outcome,[13],inactive
same,outcome,[14],inactive
same,outcome,[16],inactive
same,outcome,[17],inactive
